ASM inhibitor – Inhibitors of Secretory Acid Sphingomyelinase (S-ASM): qHTS | AID 504937, 2011 | 0.006% of 340,000 active | placental ASM, HMU-PC fluorogenic substrate, 60 min | Potency, µM (titrated, usually from 57.5 µM), for the others: top-dose activity change, negative = inhibition, most hits filed as inhibitors
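HMU-PC0 cleavage (9 uM final) by human placental ASM, 60 min at 37 °C following 10 min compound exposure at RT; stopped at pH 10, fluorescence Ex 386/Em 447 nm.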
Tb PFK block – qHTS Assay to Find Inhibitors of T. brucei phosphofructokinase. Potency, µM (highest dose often 57.5 µM), for inactives: at the top dose activity, negative = inhibition, most hits filed as inhibitors. T. brucei PFK, ADP-Glo luminescence. AID 485367, 2010. 0.17% of 330,000 active;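 note: 0% = uninhibited 1x PFK enzyme wells and -100% = no-enzyme wells; nearly all actives have a fitted effect of over 60% in size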
Target sequence (O15648 whole entry, looked up): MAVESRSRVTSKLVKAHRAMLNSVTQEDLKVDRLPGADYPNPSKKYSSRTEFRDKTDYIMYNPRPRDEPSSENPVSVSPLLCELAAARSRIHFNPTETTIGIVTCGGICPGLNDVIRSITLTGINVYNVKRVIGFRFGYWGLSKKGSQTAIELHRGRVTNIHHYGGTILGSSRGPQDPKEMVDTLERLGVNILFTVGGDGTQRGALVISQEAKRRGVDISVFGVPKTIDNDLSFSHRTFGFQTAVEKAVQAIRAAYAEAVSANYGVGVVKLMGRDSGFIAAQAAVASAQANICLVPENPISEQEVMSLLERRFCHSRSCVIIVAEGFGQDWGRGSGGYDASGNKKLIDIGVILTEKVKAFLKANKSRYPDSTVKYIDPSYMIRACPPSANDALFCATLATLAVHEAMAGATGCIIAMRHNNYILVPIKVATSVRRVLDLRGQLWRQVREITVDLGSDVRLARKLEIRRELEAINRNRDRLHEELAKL
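1.25 nM PFK with 0.5 mM F6P and 0.1 mM ATP in 0.1 M TEA pH 8.0, 5 mM MgCl2, incubated 45 min at room temperature; ADP measured by ADP-Glo luminescence; compounds titrated up to 57 uM.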
PLK1 PBD inh – qHTS for Inhibitors of PLK1-PDB (polo-like kinase 1 - polo-box domain): Primary Screen; 2.8% of 360,000 active; AID 720504, 2013; Potency, µM, for inactives: max response, negative = inhibition, usual class: inhibitors; Serine/threonine-protein kinase PLK1 (Homo sapiens), P53350; Plk1 PBD binding of FITC phosphopeptide, fluorescence polarization; note: series mostly up to about 57 µM; % is set by controls: 0 for no effect and ±100 for the full control effect; nearly all actives have a fitted effect of over 65% in size
Pin1 inh – qHTS Assay to Find Inhibitors of Pin1; AID 504891, 2011; Pin1 FP peptide displacement, HiFluor488, 10 min; 0.009% of 390,000 active; Potency, µM (highest dose often 115 µM), for the others: at the highest dose activity, negative = inhibition, most hits filed as inhibitors; active = well fitted inhibition curve with a large enough effect in the polarisation, with a control signal flat, not every such curve was filed as active; inconclusive = small, poorly fitted or top-dose-only effect, or effect the other way, or a change in a side signal; inactive = no such curve, though single readings can be large or run the other way; the % refers to the polarisation; note: % is set by controls: 0 for no effect and ±100 for the full control effect
VDR inh – Inhibitors of the vitamin D receptor (VDR): qHTS; Vitamin D3 receptor (Homo sapiens), P11473; VDR-SRC2-3 peptide fluorescence polarization, 2 h; Potency, µM, without a hit: max response, negative = inhibition, hits mostly inhibitors; 0.93% of 400,000 active; note: % is set by controls: 0 for no effect and ±100 for the full control effect
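The screen uses fluorescence polarization to detect compounds that interfere with recruitment of the SRC2-3 coactivator peptide to VDR; plates are read after 2 h at room temperature.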
TDP1 block – qHTS Assay for Inhibitors of Tyrosyl-DNA Phosphodiesterase (TDP1). 0.28% of 350,000 active. Potency, µM (titrated, usually from 130 µM), inactives show top-dose activity change, negative = inhibition, most hits filed as inhibitors. recombinant TDP1, AlphaScreen DNA substrate cleavage. Tyrosyl-DNA phosphodiesterase 1 (Homo sapiens), Q9NUW8; note: % is set by controls: 0 for no effect and ±100 for the full control effect; nearly all actives have a fitted effect of over 40% in size
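Recombinant E. coli-expressed Tdp1 (1 nM) preincubated with compound 15 min at RT, then 5'-biotin/3'-phosphotyrosine-FITC DNA substrate (15 nM) added for 5 min. AlphaScreen beads (10 ug/ml) added, 10 min RT; tyrosine-FITC cleavage read as signal loss.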
VDR confirm – qHTS for Inhibitors of the vitamin D receptor (VDR): Hit Validation in Primary Screen | Potency, µM, hits mostly inhibitors | 89% of 840 active | AID 602199, 2012 | VDR-coactivator inhibition assay, qHTS confirmation | shares compounds with VDR inh
VDR FP fluor – qHTS for Inhibitors of the vitamin D receptor (VDR): Hit Validation using a Fluorescein Assay; VDR-coactivator binding, fluorescein fluorescence polarization; Potency, µM (doses to about 57.1 µM), for the others: at the top dose activity change, negative = inhibition, hits mostly inhibitors; shares compounds with VDR inh; 48% of 840 active
VDR bla – qHTS for Inhibitors of the vitamin D receptor (VDR): Hit Validation using a Beta-Lactamase Assay; shares compounds with VDR inh; VDR beta-lactamase reporter cells, FRET ratio; cells co-treated with VDR agonist LG190178; Potency, µM (titrated, usually from 46.1 µM), inactives show at the highest dose activity change, negative = inhibition, usual class: inhibitors; 23% of 840 active; note: % is set by controls: 0 for no effect and ±100 for the full control effect
VDR cytotox – qHTS for Inhibitors of the vitamin D receptor (VDR): Hit Validation using a Cytotoxicity Assay | shares compounds with VDR inh | cytotoxicity counter-screen, cell viability, qHTS | Potency, µM (top dose mostly 48.3 µM), inactives show at the top dose activity change, negative = cytotoxicity, most hits filed as cytotoxic | 18% of 840 active;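 note: plate controls were DMSO for no effect and high-concentration cycloheximide for full effect; nearly all actives have a fitted effect of over 75% in size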
TbPYK inh – qHTS of Trypanosoma Brucei Inhibitors: Confirmatory Assay for Cherry-picked Compounds | 67% of 890 active | Potency, µM (series often up to 76.9 µM), for inactives: at the top dose activity change, negative = inhibition, most hits filed as inhibitors | recombinant TbPYK, Kinase-Glo ATP luminescence | shares compounds with PLK1 PBD inh; note: % is set by controls: 0 for no effect and ±100 for the full control effect; nearly all actives have a fitted effect of over 70% in size
TbPYK orthogonal – qHTS of Trypanosoma Brucei Inhibitors: Orthogonal Assay for Cherry-picked Compounds | shares compounds with PLK1 PBD inh | recombinant TbPYK, ADP-Glo luminescence, 60 min | Potency, µM (top dose mostly 76.9 µM), for the others: at the top dose activity change, negative = inhibition, usual class: inhibitors | 62% of 890 active; note: % is set by controls: 0 for no effect and ±100 for the full control effect; nearly all actives have a fitted effect of over 75% in size
Starred values were filed as active, the others as inactive; ? = inconclusive; · = no result shown. An excerpt weighted towards active compounds, which were near 3.1% of everything screened. Unless noted, calls come from the whole dose curve; as a rule, active = well fitted curve in the direction sought with a large enough effect; inconclusive = small, poorly fitted or top-dose-only effect, or another doubt; inactive = no such curve, though single readings can be large; an effect the other way counts as inactive or inconclusive. Potency is the fitted concentration of half-maximal effect.

SMILES	ASM inhibitor	Tb PFK block	PLK1 PBD inh	Pin1 inh	VDR inh	TDP1 block	TbPYK inh	TbPYK orthogonal	others
COc1ccc(/C=C(/NC(=O)/C=C/c2ccccc2)C(=O)O)cc1	-2.0%	17.6%	-3.7%	-6.0%	12.0%	2.6%	·	·
O=C1COCCN1	·	·	·	-7.0%	-13.8%	6.8%	·	·
COc1cccc(C2CC(=O)N3CN(c4cccc(Cl)c4C)CSC3=C2C#N)c1OC (stereo not drawn)	5.5%	-7.3%	26.7µM*	4.1%	22.4µM*	5.2%	17.8µM*	6.31µM*
Cc1ccc(NC(=O)CN2C(=O)CCc3cc(S(=O)(=O)N4CCCCC4)ccc32)cc1N(C)C	·	·	·	-1.3%	9.0%	8.8%	·	·
CC(C)(C)c1cc(C(c2cccnc2)N2CCN(CCO)CC2)cc(C(C)(C)C)c1O (stereo not drawn)	-1.4%	-3.2%	1.89µM*	-6.9%	25.1µM*	10.7%	0.316µM*	2.82µM*	VDR confirm=3.77*;VDR FP fluor=3.98µM*;VDR bla=16.4µM*;VDR cytotox=?
CCN(CC)c1ccc(C(=C2C=CC(=[N+](CC)CC)C=C2)c2ccc(N(CC)CC)cc2)cc1	?	·	29.9µM*	1.2%	?	·	22.4µM*	14.2%
COc1cc(/C=N/N2CCN(Cc3ccc(C)cc3)CC2)cc(OC)c1O	2.0%	-3.5%	-4.7%	1.0%	-23.3%	·	22.4µM*	28.2µM*
Nc1ccc2c(c1)C(=O)C(=O)c1ccccc1-2	-8.8%	-19.7%	1.5µM*	?	20µM*	-6.6%	14.1µM*	?	VDR confirm=6.7*;VDR FP fluor=?;VDR bla=4.11µM*;VDR cytotox=2.91µM*
O=C(CSc1n[nH]c(-c2ccccc2Cl)n1)N1CCN(c2ccc(F)cc2)CC1	·	·	·	-5.3%	11.3%	8.1%	·	·
